# Measured values taken from PubChem BioAssay.
# Where “and” joins values, the source holds several entries; their conditions need not be identical. Equal entries are not always repeated. Calls of active or inactive are those of the source.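 The calls were made as follows, unless noted: active = at least 20% inhibition of 6-phosphogluconate dehydrogenase activity; inactive = the rest.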
# Columns and labels:
# [1] = target: 6-phosphogluconate dehydrogenase, decarboxylating (Homo sapiens) (UniProt P52209); assay: 6PGD enzyme inhibitors, primary screen, biochemical, human, recombinant enzyme, NADPH absorbance (AID 1159550); details: recombinant 6PGD, NADPH absorbance 341 nm; at 10 µM; stronger effect = higher value
# 6-phosphogluconate dehydrogenase, decarboxylating (Homo sapiens), sequence (P52209 whole entry, looked up): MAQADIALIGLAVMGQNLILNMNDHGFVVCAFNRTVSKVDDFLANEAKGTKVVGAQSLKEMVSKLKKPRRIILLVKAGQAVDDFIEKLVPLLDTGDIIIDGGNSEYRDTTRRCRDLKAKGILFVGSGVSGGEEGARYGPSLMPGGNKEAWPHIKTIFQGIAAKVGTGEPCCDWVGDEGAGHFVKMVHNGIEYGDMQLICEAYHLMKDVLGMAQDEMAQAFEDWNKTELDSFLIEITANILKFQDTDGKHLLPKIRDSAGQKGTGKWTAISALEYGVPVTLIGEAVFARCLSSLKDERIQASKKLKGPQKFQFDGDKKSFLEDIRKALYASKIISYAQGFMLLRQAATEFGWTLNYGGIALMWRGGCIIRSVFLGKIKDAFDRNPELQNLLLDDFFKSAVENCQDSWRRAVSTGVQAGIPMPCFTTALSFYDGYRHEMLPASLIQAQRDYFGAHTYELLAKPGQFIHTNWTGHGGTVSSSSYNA
# [2] = differential killing of epithelial or mesenchymal cells, primary screen, imaging, PC-3E GFP, TEM4-18 mCherry, co-culture (AID 1345086;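 active = compounds killing one labelled cell type while sparing the other, by normalised counts and ratio limits, not self-fluorescent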;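 as to all read-outs here: cells exposed to compound for 72 h before imaging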;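 as to red/green cell ratio (normalised): normalised mesenchymal count divided by normalised epithelial count so high means epithelial killing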); details: imaging cell counts, at 1 µM; for red/green cell ratio (normalised): actives lie on both sides, counts scaled to control wells, 1 = unselective
# [3] = target: Mitogen-activated protein kinase 7 (Homo sapiens) (UniProt Q13164); assay: ERK5 transactivation activators in reporter cells, primary screen, cell-based, HTS (AID 1508626;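 active = luciferase signal above three times the same-plate solvent-only control wells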;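 also: luciferase driven by Gal4-ERK5 fusion binding five Gal4 sites before minimal TATA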); details: HeLa Gal4-ERK5 transactivation, 18 h, at 5 µM, stronger effect = higher value
# Mitogen-activated protein kinase 7 (Homo sapiens), sequence (Q13164 whole entry, looked up, the tested form may be a part): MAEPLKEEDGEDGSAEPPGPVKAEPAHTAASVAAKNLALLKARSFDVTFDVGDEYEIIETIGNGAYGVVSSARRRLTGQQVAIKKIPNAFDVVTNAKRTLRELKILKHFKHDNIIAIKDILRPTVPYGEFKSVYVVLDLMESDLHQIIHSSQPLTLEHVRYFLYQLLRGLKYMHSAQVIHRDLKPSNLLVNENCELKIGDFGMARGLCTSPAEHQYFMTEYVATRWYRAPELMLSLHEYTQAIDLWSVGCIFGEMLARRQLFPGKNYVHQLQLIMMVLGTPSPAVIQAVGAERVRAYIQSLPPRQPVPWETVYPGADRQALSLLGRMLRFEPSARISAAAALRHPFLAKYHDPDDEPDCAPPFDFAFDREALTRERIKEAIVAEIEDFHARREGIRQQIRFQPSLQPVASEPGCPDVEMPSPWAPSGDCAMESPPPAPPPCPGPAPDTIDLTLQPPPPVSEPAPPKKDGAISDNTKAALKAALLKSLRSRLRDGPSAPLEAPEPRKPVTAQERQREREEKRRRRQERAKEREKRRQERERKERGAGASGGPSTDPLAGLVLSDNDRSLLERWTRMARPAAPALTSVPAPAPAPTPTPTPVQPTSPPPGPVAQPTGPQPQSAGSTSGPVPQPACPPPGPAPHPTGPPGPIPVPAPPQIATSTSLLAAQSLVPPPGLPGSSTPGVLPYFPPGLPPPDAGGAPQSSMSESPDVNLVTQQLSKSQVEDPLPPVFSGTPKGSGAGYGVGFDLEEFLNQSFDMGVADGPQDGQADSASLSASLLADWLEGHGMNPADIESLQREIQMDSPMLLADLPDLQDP
# [4] = measured here: epithelial PC-3E GFP cell survival
# [5] = measured here: mesenchymal TEM4-18 mCherry cell survival
SMILES,inhibition [1],red/green cell ratio (normalised) [2],"normalised cell number [2, 4]","normalised cell number [2, 5]",luciferase signal [3]
CC(CCC(=O)O)[C@H]1CCC2C3CC[C@@H]4CC(=O)CC[C@]4(C)C3C=C[C@@]21C (stereo not given in full),12.1% (inactive),0.9 (inactive),1,0.9,28 AU (inactive)
CCCCCc1c2c(cc(O)c1C(=O)O)OC(=O)c1c(cc(OC)cc1C(=O)CCCC)O2,4.81% (inactive),0.98 (inactive),1.07,1.05,48 AU (inactive)
O=c1c(O)c(-c2ccccc2)oc2ccccc12,1.99% (inactive),0.97 (inactive),1.03,1,24 AU (inactive)
C=C[C@@](C)(O)CCC1C(=C)C[C@H](O)C2C(C)(C)CCCC12C (stereo not given in full),15.2% (inactive),0.87 (inactive),1.07,0.93,64 AU (inactive)
O=C(O)c1cccc(O)c1O,4.23% (inactive),0.96 (inactive),1.23,1.19,20 AU (inactive)
COc1cc(/C=C/C(=O)O)cc(OC)c1OC,-1.71% (inactive),0.99 (inactive),1.06,1.04,52 AU (inactive)
COc1cc(C)c2c(c1C=O)Oc1c(c(C)c(O)c3c1C(O)OC3=O)OC2=O (stereo not given),-0.395% (inactive),0.74 (inactive),0.95,0.7,44 AU (inactive)
COc1c(-c2coc3cc4c(cc3c2=O)CC(OC(C)=O)C(C)(C)O4)ccc2c1C=CC(C)(C)O2 (stereo not given),13.9% (inactive),0.78 (inactive),1.02,0.8,56 AU (inactive)
COc1cc(O)cc(OC)c1OC,-0.756% (inactive),1.04 (inactive),1.01,1.04,20 AU (inactive)
O=C(CC(=O)c1ccccc1)c1ccccc1,21.3% (active),0.84 (inactive),1.16,0.97,80 AU (inactive)
CC(C)=CCc1c(O)cc2oc(C)cc(=O)c2c1O,8.51% (inactive),0.93 (inactive),1.18,1.1,52 AU (inactive)
O=c1cc(-c2ccc(O)cc2)oc2cc(O[C@@H]3O[C@H](CO)[C@@H](O)[C@H](O)[C@H]3O[C@@H]3OC[C@](O)(CO)[C@H]3O)cc(O)c12,-39.6% (inactive),0.8 (inactive),1.3,1.03,196 AU (active)
CC1(C)CC2C1CCC1(C)OC2(C)CCC1O (stereo not given),12.8% (inactive),1.07 (inactive),0.96,1.03,100 AU (inactive)
COc1cc(-c2coc3cc(O[C@@H]4O[C@H](CO)[C@@H](O)[C@H](O)[C@H]4O)c(OC)c(O)c3c2=O)cc(O)c1OC,-0.763% (inactive),0.96 (inactive),0.99,0.95,68 AU (inactive)
O=C(Nc1ccccc1)Nc1ccccc1,0.726% (inactive),0.79 (inactive),1.16,0.91,108 AU (inactive)
CC(=O)O[C@@H]1CC2C(C)(C)[C@H](O)CC[C@]2(C)C2CC[C@@]3(C)[C@H](c4ccoc4)OC(=O)C4OC43[C@@]21C (stereo not given in full),-1.03% (inactive) and -1.39% (inactive),1.03 (inactive),1.03,1.06,36 AU (inactive)
C=C1[C@H]2CC[C@@]3(C)[C@H](c4ccoc4)OC(=O)C[C@]13O[C@H]1C[C@H](O)C(C)(C)[C@H](CC(=O)OC)[C@]12C,-1.87% (inactive),1.12 (inactive),0.91,1.02,8 AU (inactive)
O=c1cc(-c2cc(O)c(O)c(O)c2)oc2cc(O)cc(O)c12,5.62% (inactive),1.14 (inactive),0.99,1.12,72 AU (inactive)
O=C(O)CCCCCCCCCCCCC1C=CCC1 (stereo not given),-14% (inactive),1 (inactive),1.02,1.02,20 AU (inactive)
COc1c2c(cc3occ(-c4ccc5c(c4)OCO5)c(=O)c13)OC(C)(C)C=C2,-0.247% (inactive),0.95 (inactive),1.19,1.14,60 AU (inactive)
CCc1ccc2c(O)c3c(cc2c1C(=O)OC)C(=O)c1c(O)ccc(O)c1C3=O,-5.67% (inactive),0.83 (inactive),1.11,0.92,44 AU (inactive)
COc1ccc(C(=O)O)c(O)c1OC,17.2% (inactive),1.11 (inactive),1.01,1.12,56 AU (inactive)
CC(=O)O[C@@H]1CC2C(C)(CC[C@H](O)C2(C)C)C2CC[C@]3(C)C(=CC(=O)O[C@H]3c3ccoc3)C21C (stereo not given in full),0.669% (inactive),1.03 (inactive),1.07,1.1,16 AU (inactive)
CC(C)=CCc1c2c(c3occ(-c4ccc(O)cc4)c(=O)c3c1O)C=CC(C)(C)O2,8.7% (inactive),1.02 (inactive),1.04,1.06,392 AU (active)
CC(=O)O[C@@H]1CC[C@@]2(C)C(C[C@@H](OC(C)=O)[C@@]3(C)C4=CC(=O)O[C@@H](c5ccoc5)[C@]4(C)CCC23)C1(C)C (stereo not given in full),-14.7% (inactive),0.98 (inactive),1.08,1.06,56 AU (inactive)
CCC(C(N)=O)c1ccccc1 (stereo not given),-20.8% (inactive),0.96 (inactive),1.17,1.12,68 AU (inactive)
O=c1c(-c2ccccc2)coc2cc(O)cc(O)c12,-1.41% (inactive),0.93 (inactive),1.2,1.12,40 AU (inactive)
C=CC(C1=CC(=O)C(OC)=CC1=O)c1ccc(OC)cc1 (stereo not given),9.18% (inactive),0.93 (inactive),1.1,1.03,36 AU (inactive)
Cc1cc(O)cc(=O)o1,18.1% (inactive),0.97 (inactive),1.03,1.01,52 AU (inactive)
COc1ccc(-c2coc3cc(O)ccc3c2=O)c(O)c1O,9.58% (inactive),0.97 (inactive),0.83,0.8,16 AU (inactive)
